Experimental findings from PubChem BioAssay (EPA / NIEHS) are described below.

Common to all, as to settings: mRNA level, 48 h; actives raise or lower the signal
Read-out in test [1]: MYC, MYC (gene 4609)
Briefly: LTEA_HepaRG_MYC: Life Technologies and Expression Analysis (LTEA) Assay for MYC using HepaRG (AID 2283518). In short, it runs like this: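 Cells are thawed, plated and cultured 48 h, then treated for 48 h with test chemicals (eight half-log concentrations from 100 uM, 0.5% DMSO vehicle). RNA is isolated and MYC expression quantified by qRT-PCR against three housekeeping genes.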

Read-out in test [2]: matrix metalloproteinase-3 (MMP3), MMP3 (gene 4314)
Description: LTEA_HepaRG_MMP3: Life Technologies and Expression Analysis (LTEA) Assay for matrix metalloproteinase-3 (MMP3) using HepaRG (AID 2283519). An outline of the steps:
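Differentiated human HepaRG cells, plated 48 h on collagen I, were exposed in duplicate for 48 h in serum-free induction medium to eight half-log concentrations up to 100 uM in 0.5% DMSO. MMP3 mRNA was quantified by TaqMan qRT-PCR, normalised to ACTB, GAPDH and POLR2A.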

Read-out in test [3]: Paternally Expressed 10 (PEG10), PEG10 (gene 23089)
Description: LTEA_HepaRG_PEG10: Life Technologies and Expression Analysis (LTEA) Assay for Paternally Expressed 10 (PEG10) using HepaRG (AID 2283520). In short, it runs like this:
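HepaRG, 48 h post-plating → serum-free induction medium → 48 h chemical exposure (duplicate, 8-pt, max 100 uM, half-log, 0.5% DMSO) → lysis in RLT → TaqMan qRT-PCR for PEG10, ACTB/GAPDH/POLR2A normalisation.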

Read-out in test [4]: Nuclear factor NF-kappa-B p105 subunit (Homo sapiens) (UniProt P19838)
Briefly: LTEA_HepaRG_NFKB1: Life Technologies and Expression Analysis (LTEA) Assay for Nuclear Factor Kappa B Subunit 1 (NFKB1) using HepaRG (AID 2283521). An outline of the steps: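 NFKB1 transcript was measured by TaqMan qRT-PCR on Fluidigm arrays, normalised to three housekeeping genes and fitted in both directions against 0.5% DMSO. HepaRG cells were dosed in duplicate for 48 h in serum-free induction medium, eight half-log steps from 100 uM.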

Read-out in test [5]: Protein phosphatase 2A (PPP2R4), PTPA (gene 5524)
Briefly: LTEA_HepaRG_PPP2R4: Life Technologies and Expression Analysis (LTEA) Assay for Protein phosphatase 2A (PPP2R4) using HepaRG (AID 2283522). An outline of the steps: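 Readout is PPP2R4 transcript level by microfluidic qRT-PCR after 48 h chemical treatment of human HepaRG liver cells. Concentrations spanned 100 uM downward in half-log steps; gain or loss of signal was fitted relative to DMSO.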

Read-out in test [6]: Phosphatase and tensin (PTEN), PTEN (gene 5728)
Briefly: LTEA_HepaRG_PTEN: Life Technologies and Expression Analysis (LTEA) Assay for Phosphatase and tensin (PTEN) using HepaRG (AID 2283523). In short, it runs like this:
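Differentiated human HepaRG cells, plated 48 h then switched to serum-free induction medium, were exposed in duplicate for 48 h to eight half-log concentrations up to 100 uM in 0.5% DMSO. PTEN mRNA measured by TaqMan qRT-PCR, normalized to ACTB/GAPDH/POLR2A, bidirectional fit versus DMSO.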

Read-out in test [7]: Pyruvate Dehydrogenase Kinase 4 (PDK4), PDK4 (gene 5166)
Briefly: LTEA_HepaRG_PDK4: Life Technologies and Expression Analysis (LTEA) Assay for Pyruvate Dehydrogenase Kinase 4 (PDK4) using HepaRG (AID 2283525). An outline of the steps:
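Differentiated human HepaRG cells, pre-cultured 48 h, were exposed in duplicate for 48 h in serum-free induction medium to eight half-log concentrations up to 100 uM in 0.5% DMSO. PDK4 mRNA was quantified by qRT-PCR, normalized to ACTB, GAPDH and POLR2A, bidirectional fitting versus DMSO.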

Read-out in test [8]: NAD(P)H dehydrogenase [quinone] 1 (NQO1), NQO1 (gene 1728)
Briefly: LTEA_HepaRG_NQO1: Life Technologies and Expression Analysis (LTEA) Assay for NAD(P)H dehydrogenase [quinone] 1 (NQO1) using HepaRG (AID 2283526). In short, it runs like this: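 HepaRG, 48 h post-plating → serum-free induction medium → test chemical 48 h (duplicate, 100 uM top, half-log x8, 0.5% DMSO) → RNA isolation → qRT-PCR, ACTB/GAPDH/POLR2A normalization; bidirectional curve fit vs DMSO baseline.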

Read-out in test [9]: Nuclear factor erythroid 2-related factor 2 (Homo sapiens) (UniProt Q16236)
Description: LTEA_HepaRG_NFE2L2: Life Technologies and Expression Analysis (LTEA) Assay for Nuclear factor erythroid 2-related factor 2 (NFE2L2) Transcription Factor using HepaRG (AID 2283527). An outline of the steps: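 Differentiated human HepaRG cells in serum-free induction medium were exposed for 48 h to eight concentrations (top 100 uM, half-log dilutions, 0.5% DMSO), in duplicate. NFE2L2 mRNA was quantified by TaqMan qRT-PCR, normalized to ACTB, GAPDH and POLR2A, with bidirectional fitting versus DMSO.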

Read-out in test [10]: succinate dehydrogenase complex iron sulfur subunit B (SDHB), SDHB (gene 6390)
Briefly: LTEA_HepaRG_SDHB: Life Technologies and Expression Analysis (LTEA) Assay for succinate dehydrogenase complex iron sulfur subunit B (SDHB) using HepaRG (AID 2283528). An outline of the steps:
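SDHB transcript level read by TaqMan qRT-PCR, housekeeping-normalised (ACTB, GAPDH, POLR2A), after 48 h chemical treatment of plated HepaRG cells; eight concentrations top 100 uM, half-log steps, 0.5% DMSO, duplicates; fitted both directions against DMSO.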

Read-out in test [11]: Signal transducer and activator of transcription 3 (Homo sapiens) (UniProt P40763)
Briefly: LTEA_HepaRG_STAT3: Life Technologies and Expression Analysis (LTEA) Assay for Signal transducer and activator of transcription (STAT3) using HepaRG (AID 2283529). In short, it runs like this:
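Differentiated human HepaRG cells in serum-free induction medium were exposed in duplicate for 48 h to eight half-log concentrations up to 100 uM in 0.5% DMSO. STAT3 mRNA was quantified by TaqMan qRT-PCR, normalized to ACTB, GAPDH and POLR2A, and fitted bidirectionally against DMSO.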

Read-out in test [12]: solute carrier (SLCO1B1), SLCO1B1 (gene 10599)
Briefly: LTEA_HepaRG_SLCO1B1: Life Technologies and Expression Analysis (LTEA) Assay for solute carrier (SLCO1B1) using HepaRG (AID 2283530). In short, it runs like this: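 Gain or loss of SLCO1B1 mRNA is fitted against the 0.5% DMSO vehicle in human HepaRG liver cells treated 48 h at up to 100 uM in half-log steps. Expression comes from qRT-PCR normalized to endogenous controls.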

Read-out in test [13]: sulfotransferase 2A1 (SULT2A1), SULT2A1 (gene 6822)
Briefly: LTEA_HepaRG_SULT2A1: Life Technologies and Expression Analysis (LTEA) Assay for sulfotransferase 2A1 (SULT2A1) using HepaRG (AID 2283531). An outline of the steps:
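Cells were plated and cultured 48 h, switched to serum-free induction medium, then dosed in duplicate for 48 h (8 concentrations, max 100 uM). RNA was isolated and SULT2A1 expression measured by qRT-PCR; gain or loss of signal fitted relative to DMSO.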

Read-out in test [14]: Transforming Growth Factor (TGFA), TGFA (gene 7039)
Description: LTEA_HepaRG_TGFA: Life Technologies and Expression Analysis (LTEA) Assay for Transforming Growth Factor (TGFA) using HepaRG (AID 2283532). An outline of the steps: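 Differentiated human HepaRG cells, plated 48 h then switched to serum-free induction medium, were exposed in duplicate for 48 h to 8-point half-log series from 100 uM in 0.5% DMSO. TGFA mRNA measured by qRT-PCR, normalized to ACTB/GAPDH/POLR2A, bidirectional fit versus DMSO.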

Read-out in test [15]: Transforming Growth Factor (TGFB1), TGFB1 (gene 7040)
Briefly: LTEA_HepaRG_TGFB1: Life Technologies and Expression Analysis (LTEA) Assay for Transforming Growth Factor (TGFB1) Transporter using HepaRG (AID 2283533). In short, it runs like this: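 Expression change of TGFB1 in human HepaRG cells is measured after a 48 h chemical exposure, up to 100 uM in 0.5% DMSO vehicle. Curves are fitted in both directions relative to the DMSO baseline.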

Read-out in test [16]: TIMP1, TIMP1 (gene 7076)
Description: LTEA_HepaRG_TIMP1: Life Technologies and Expression Analysis (LTEA) Assay for TIMP1 using HepaRG (AID 2283534).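 Also: TaqMan qRT-PCR signal normalized to ACTB GAPDH and POLR2A housekeeping genes.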 An outline of the steps:
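We dosed human liver HepaRG cultures for 48 hours with up to 100 uM test chemical and measured TIMP1 expression by qRT-PCR. Activity in either direction is fitted relative to the 0.5% DMSO vehicle.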

Read-out in test [17]: Tumor necrosis factor receptor 1 (TNFRSF1A), TNFRSF1A (gene 7132)
Description: LTEA_HepaRG_TNFRSF1A: Life Technologies and Expression Analysis (LTEA) Assay for Tumor necrosis factor receptor 1 (TNFRSF1A) using HepaRG (AID 2283535). In short, it runs like this:
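Expression of TNFRSF1A in human HepaRG liver cells was measured by qRT-PCR 48 h after chemical dosing (maximum 100 uM). Bidirectional curve fitting used 0.5% DMSO as baseline.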

Read-out in test [18]: Thyroid Hormone Responsive (THRSP), THRSP (gene 7069)
Description: LTEA_HepaRG_THRSP: Life Technologies and Expression Analysis (LTEA) Assay for Thyroid Hormone Responsive (THRSP) using HepaRG (AID 2283536). An outline of the steps: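 Differentiated human HepaRG cells were exposed in duplicate for 48 h in serum-free induction medium to eight concentrations (top 100 uM, half-log steps, 0.5% DMSO). Expression was quantified by TaqMan qRT-PCR, normalized to ACTB, GAPDH and POLR2A, with bidirectional fitting against DMSO.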

Read-out in test [19]: Cellular tumor antigen p53 (Homo sapiens) (UniProt P04637)
Description: LTEA_HepaRG_TP53: Life Technologies and Expression Analysis (LTEA) Assay for Tumor Protein P53 (TP53) using HepaRG (AID 2283537). In short, it runs like this:
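TP53 transcript measured by qRT-PCR, normalized to three housekeeping genes, after 48 h treatment of human HepaRG cultures with chemicals from 100 uM downward in half-log steps (0.5% DMSO vehicle, serum-free induction medium). Up- or down-regulation fitted against DMSO.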

Read-out in test [20]: solute carrier (SLC22A1), SLC22A1 (gene 6580)
Briefly: LTEA_HepaRG_SLC22A1: Life Technologies and Expression Analysis (LTEA) Assay for solute carrier (SLC22A1) using HepaRG (AID 2283524). In short, it runs like this: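 Human HepaRG cells were plated 48 h, switched to serum-free induction medium, then exposed in duplicate for 48 h to 8-point half-log series from 100 uM in 0.5% DMSO. SLC22A1 mRNA measured by qRT-PCR, normalized to ACTB/GAPDH/POLR2A, fitted bidirectionally versus DMSO.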

Activity calls are given as the source filed them. The calls were made as follows: active = hit-call score of the fitted dose curve at least 0.9, where 1 is the maximum; inactive = score below 0.9.

Sequence of Signal transducer and activator of transcription 3 (Homo sapiens) (P40763 whole entry, looked up): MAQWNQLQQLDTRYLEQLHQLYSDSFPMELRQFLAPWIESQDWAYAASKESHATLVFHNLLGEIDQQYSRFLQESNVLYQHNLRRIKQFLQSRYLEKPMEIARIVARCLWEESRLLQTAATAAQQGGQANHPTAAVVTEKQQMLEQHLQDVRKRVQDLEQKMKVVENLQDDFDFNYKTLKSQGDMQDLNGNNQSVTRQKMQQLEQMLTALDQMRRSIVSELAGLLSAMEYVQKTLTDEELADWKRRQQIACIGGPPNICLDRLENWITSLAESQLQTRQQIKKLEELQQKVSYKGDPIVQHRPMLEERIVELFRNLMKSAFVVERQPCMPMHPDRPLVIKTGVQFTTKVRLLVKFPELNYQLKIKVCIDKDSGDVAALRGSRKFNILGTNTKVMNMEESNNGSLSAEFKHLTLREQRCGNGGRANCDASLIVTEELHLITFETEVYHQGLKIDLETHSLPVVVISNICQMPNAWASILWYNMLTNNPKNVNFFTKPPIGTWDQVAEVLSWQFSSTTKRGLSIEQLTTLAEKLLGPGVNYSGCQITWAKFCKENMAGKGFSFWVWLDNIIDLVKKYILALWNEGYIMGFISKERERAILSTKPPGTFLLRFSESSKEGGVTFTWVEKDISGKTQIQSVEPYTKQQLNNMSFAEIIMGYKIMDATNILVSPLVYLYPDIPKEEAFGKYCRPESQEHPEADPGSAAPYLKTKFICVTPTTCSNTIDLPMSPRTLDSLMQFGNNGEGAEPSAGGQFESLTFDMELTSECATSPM
Sequence of Nuclear factor NF-kappa-B p105 subunit (Homo sapiens) (P19838 whole entry, looked up): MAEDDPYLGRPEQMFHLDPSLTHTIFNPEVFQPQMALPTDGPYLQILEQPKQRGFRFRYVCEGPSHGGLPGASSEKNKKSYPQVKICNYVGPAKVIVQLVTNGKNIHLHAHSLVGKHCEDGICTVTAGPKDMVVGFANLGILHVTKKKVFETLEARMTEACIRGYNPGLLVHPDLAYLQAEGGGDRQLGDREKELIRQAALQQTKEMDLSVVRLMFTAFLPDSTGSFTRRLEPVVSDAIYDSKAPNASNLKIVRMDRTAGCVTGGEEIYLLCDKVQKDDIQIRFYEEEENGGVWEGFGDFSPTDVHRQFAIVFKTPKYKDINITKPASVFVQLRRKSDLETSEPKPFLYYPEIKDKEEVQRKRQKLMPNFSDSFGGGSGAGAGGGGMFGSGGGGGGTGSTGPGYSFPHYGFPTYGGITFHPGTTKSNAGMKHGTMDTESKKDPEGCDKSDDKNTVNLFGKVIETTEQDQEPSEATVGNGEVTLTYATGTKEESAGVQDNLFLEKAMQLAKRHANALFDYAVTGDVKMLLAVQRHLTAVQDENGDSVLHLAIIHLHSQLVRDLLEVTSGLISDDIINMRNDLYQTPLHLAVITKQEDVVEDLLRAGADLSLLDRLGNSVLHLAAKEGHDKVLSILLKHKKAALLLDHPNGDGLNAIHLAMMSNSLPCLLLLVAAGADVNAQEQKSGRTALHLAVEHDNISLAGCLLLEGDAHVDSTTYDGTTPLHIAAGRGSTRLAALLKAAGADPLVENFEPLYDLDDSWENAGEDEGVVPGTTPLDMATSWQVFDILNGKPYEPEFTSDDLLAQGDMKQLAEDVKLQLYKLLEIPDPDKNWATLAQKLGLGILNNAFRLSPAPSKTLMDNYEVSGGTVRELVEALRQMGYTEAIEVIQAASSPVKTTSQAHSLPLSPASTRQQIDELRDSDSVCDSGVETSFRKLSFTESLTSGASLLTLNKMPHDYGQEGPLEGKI
Sequence of Nuclear factor erythroid 2-related factor 2 (Homo sapiens) (Q16236 whole entry, looked up): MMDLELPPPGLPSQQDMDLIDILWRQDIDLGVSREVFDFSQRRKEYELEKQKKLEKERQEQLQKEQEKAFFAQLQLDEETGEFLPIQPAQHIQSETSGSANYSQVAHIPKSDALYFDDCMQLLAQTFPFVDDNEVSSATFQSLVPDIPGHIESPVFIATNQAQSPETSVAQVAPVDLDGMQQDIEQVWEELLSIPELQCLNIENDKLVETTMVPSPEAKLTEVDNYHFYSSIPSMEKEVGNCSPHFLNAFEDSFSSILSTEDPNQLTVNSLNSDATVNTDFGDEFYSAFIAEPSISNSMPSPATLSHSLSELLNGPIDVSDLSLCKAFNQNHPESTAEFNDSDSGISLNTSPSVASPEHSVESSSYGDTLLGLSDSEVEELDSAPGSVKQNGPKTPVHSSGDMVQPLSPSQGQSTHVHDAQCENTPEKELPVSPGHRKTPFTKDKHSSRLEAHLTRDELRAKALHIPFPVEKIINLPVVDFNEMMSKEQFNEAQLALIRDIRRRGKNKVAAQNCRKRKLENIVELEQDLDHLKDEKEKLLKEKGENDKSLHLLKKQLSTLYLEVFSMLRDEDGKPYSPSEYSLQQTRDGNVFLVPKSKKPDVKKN
Sequence of Cellular tumor antigen p53 (Homo sapiens) (P04637 whole entry, looked up): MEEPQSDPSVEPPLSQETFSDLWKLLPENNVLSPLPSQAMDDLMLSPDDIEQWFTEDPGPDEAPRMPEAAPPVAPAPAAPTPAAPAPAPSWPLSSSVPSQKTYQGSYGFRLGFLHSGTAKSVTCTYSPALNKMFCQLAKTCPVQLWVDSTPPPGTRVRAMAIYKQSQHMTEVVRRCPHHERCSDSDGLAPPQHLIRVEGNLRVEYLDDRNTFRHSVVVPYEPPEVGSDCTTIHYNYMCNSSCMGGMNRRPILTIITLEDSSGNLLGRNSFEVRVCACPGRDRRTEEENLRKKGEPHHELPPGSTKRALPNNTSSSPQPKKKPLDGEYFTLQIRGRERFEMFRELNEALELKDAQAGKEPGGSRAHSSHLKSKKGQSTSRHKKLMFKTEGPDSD

As for `CCCCC(CC)COC(=O)CCCCCCCC(=O)OCC(CC)CCCC` (stereo not drawn), the result in [1], in test [2], in [3], in test [4], in test [5] and in [6] was inactive. The result in test [7], in [8], in [9], in test [10], in [11] and in [12] was inactive. Also, the result in [13], in [14], in [15], in test [16], in [17] and in test [18] was inactive. Moreover, the call in [19] was inactive.

Broadly, the AC50 is the midpoint of the concentration-response curve, whichever way the signal moves. With `CCCCCCCC(=O)OC`, the call in test [1], in test [2], in [3], in test [4], in test [5] and in test [20] was inactive. For the same compound, the compound was classed as inactive in test [7], in test [8], in [9], in test [10], in test [11] and in [12]. Besides, the call in [13], in [14], in test [15], in test [16], in test [17] and in [18] was inactive. Further, the compound was called inactive in test [19]. In addition, in test [6], the half-maximal activity concentration (AC50) is 12.2 µM (active).

For `CC(=O)OCC(COC(C)=O)OC(C)=O`, the compound was called inactive in test [1], in test [2], in test [3], in test [4], in test [5] and in test [6]. For the same compound, the compound was called inactive in test [20], in [7], in [8], in [9], in test [10] and in [11]. Besides, the outcome in [12], in test [13], in [14], in test [15], in test [16] and in [17] was inactive. Moreover, the compound was classed as inactive in test [18].
